Compound activity (PubChem BioAssay)
In the library only some 4.1% were active in any assay of this set; here they are far more common.
TRPM1 prom inh = reduces MITF-dependent TRPM1 promoter luciferase signal; AID 488899; inhibition, % at 12.5 µM; hit rate 0.83% among 330,000; SK-MEL-5 TRPM1 promoter luciferase, 24 h;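 active means mean inhibition across replicates of 60% or more, whatever share of single replicates reaches that level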
Shn3 3UTR inh = reduces Shn3 3'UTR luciferase signal in osteoblasts | Clone20 osteoblast Shn3 3'UTR firefly luciferase, 24 h | inhibition, % at 12.5 µM | hit rate 0.52% among 360,000;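 active means mean inhibition of at least 75% with every replicate also reaching 75%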
TROY NFkB inh = TROY signaling inhibition | Q293 LMP1-TROYcd NF-kB luciferase reporter, 4 h | inhibition, % at 10 µM | hit rate 0.98% among 360,000 | AID 1347056;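 active means compounds whose plate-normalised and pattern-corrected inhibition of the luciferase reporter signal at the single screening dose is 50% or more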
Peg3 prom inh = inhibitors of Peg3 promoter; HeLa PEG-Prom luciferase reporter, luminescence, overnight; inhibition, % at 20 µM; hit rate 1.7% among 360,000; AID 588405;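 active means inhibition of at least 50% at 20 µM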
EBV LMP1 NFkB = Epstein-Barr LMP1 NF-kappaB reporter inhibition. AID 504558. LMP1-induced NF-kappaB luciferase reporter cells, luminescence. hit rate 0.69% among 350,000. inhibition, % at 12.5 µM; in the data active means inhibition above about 41%
TWEAK-Fn14 inh = blocks TWEAK-Fn14 interaction in a reporter cell assay. TWEAK-stimulated Fn14 reporter cells, luciferase luminescence, 8 h. inhibition, % at 10 µM. hit rate 2% among 360,000. AID 1159606; in the data active means inhibition above about 50%
Hits are given with their value; . = inactive; ? = inconclusive; / = no result given.

SMILES	TRPM1 prom inh	Shn3 3UTR inh	TROY NFkB inh	Peg3 prom inh	EBV LMP1 NFkB	TWEAK-Fn14 inh
CC(=O)c1cccc(OCC(O)CNCCc2ccc(Cl)cc2)c1 (configuration not stated)	.	.	.	.	.	.
N#Cc1c(N)n(C2CCCCC2)c2nc3ccccc3nc12	.	.	72	.	.	.
COc1cc(OC)cc(-c2cc3nc(C)c(CCC(=O)O)c(C)n3n2)c1	/	.	58.5	.	52.7	90.3
Cc1cc(C(=O)COC(=O)c2ccc[nH]c2=O)c(C)n1-c1ccccc1F	.	.	.	.	.	59
C=CCn1c(C)cc(C(=O)CSc2nc3ccccc3c(=O)[nH]2)c1C	.	.	.	.	.	.
O=C(NNc1ccccc1Br)C(O)(c1cccc(C(F)(F)F)c1)c1cccc(C(F)(F)F)c1	.	.	57.4	53.8	.	72.7
COc1ccc(C2NN=C(c3c[nH]c4ccccc34)C2O)cc1 (configuration not stated)	.	.	.	.	.	.
O=C(CN1CCN(C(=O)c2ccco2)CC1)Nc1ccc2c(c1)OCCO2	.	.	53	.	.	64
CCCN(CCC)S(=O)(=O)c1ccc(C(=O)N2CCN(C)CC2)cc1	.	.	.	.	.	.
O=C(Nc1ccc2c(c1)OCCO2)c1ccccc1F	.	.	.	.	.	53
CC(=O)Nc1cccc(NC(=O)C(C)N2c3cccc4cccc(c34)S2(=O)=O)c1 (configuration not stated)	.	.	.	.	.	.
CC(=NNC(=S)N1CCCCC1)c1cccc(C)n1	.	.	.	.	69	.
CCOc1ccc2c(c1)C(=NNC(=O)c1ccncc1)c1cc(OCC)ccc1-2	.	.	.	55	.	.
Cc1ccccc1C(=O)O/N=C(\N)c1ccncc1	.	.	.	.	56	.
NS(=O)(=O)c1cccc(NC(=O)COC(=O)c2ccc(S(=O)(=O)N3CCOCC3)cc2)c1	.	.	.	.	.	.
Cc1ccc2nc(-c3ccc(NC(=S)NCC(C)(C)CN(C)C)cc3)sc2c1	.	.	.	60	.	.
COc1ccc(CCC(=O)Nc2ccc(-c3noc(-c4ccc(OC)c(OC)c4)n3)cc2)cc1	.	.	.	.	.	.
COc1ccc(NC(=O)c2cccc([N+](=O)[O-])c2)cc1	.	.	.	.	.	.
O=C(NCc1cc(C(F)(F)F)ccc1Cl)c1cccc2c1C(=O)c1ccc(N3CCC(N4CCCCC4)CC3)cc1S2(=O)=O	/	.	.	99.3	.	.
O=C1CN(C(=O)COC(=O)c2c(F)cccc2Cl)c2ccccc2N1	.	.	.	.	.	.
COc1ccccc1NC(=O)c1sc2ncn(Cc3ccc(C)cc3)c(=O)c2c1C	.	.	.	52	.	.
Cc1cccc2c1CCCC2=O	.	.	.	.	.	.
Cc1nc(N2CCN(c3ccccn3)CC2)c2c(C)c(C(=O)Nc3c(F)cc(F)cc3Br)sc2n1	.	.	.	.	.	64.8
CCOc1ccc(OCC)c(NC(=O)c2nnn(CC(=O)Nc3cc(C)cc(C)c3)c2N)c1	.	.	.	.	.	.
Cc1ccc(S(=O)(=O)Nc2ccccc2C(N)=O)cc1	.	.	.	.	.	.
SMILES	TRPM1 prom inh	Shn3 3UTR inh	TROY NFkB inh	Peg3 prom inh	EBV LMP1 NFkB	TWEAK-Fn14 inh
COc1ccc(-n2nnc3c(=O)n(CC(=O)Nc4cc(C)on4)cnc32)cc1	.	.	.	.	.	.
NC(=O)C1=C(N=C2CCCCC2)CCCC1	.	.	.	.	.	.
CCN(CC)CCCNC(=O)CSc1nc(-c2ccc(F)cc2)cc(C(F)(F)F)n1	.	.	.	.	.	.
O=C(Nc1ccc2c(c1)OCCO2)c1ccc(NC(=O)C2CCCO2)cc1 (configuration not stated)	.	.	.	.	.	.
Cc1nc(SCC(=O)c2ccc(F)c(F)c2)[nH]c(=O)c1Oc1ccc(Cl)cc1	.	.	53.4	.	.	.
O=C(C[n+]1ccccc1)c1ccc(-c2ccccc2)cc1	.	.	.	.	.	.
O=C1C(=O)c2cccnc2-c2ncccc21	/	94.7	65.8	101.8	/	103.5
CCC1(C)Nc2ccccc2C(=O)N1O (configuration not stated)	.	.	57.6	.	.	.
Cc1c(NC(=O)/C(=C\c2ccccc2)NC(=O)c2ccccc2)c(=O)n(-c2ccccc2)n1C	.	.	.	.	.	94
O=C(/C=C/c1ccco1)NCCc1ccccc1	.	.	.	.	.	.
Cc1cccc(NC(=O)/C(=C\c2ccc([N+](=O)[O-])o2)NC(=O)c2ccc(Cl)cc2)c1	.	.	.	56	.	.
C[C@H](CO)N1C[C@H](C)[C@@H](CN(C)Cc2ccccc2)Oc2c(NC(=O)Cc3ccccc3)cccc2C1=O	.	.	.	.	.	.
O=C(CCN1CCC(c2ccccc2)C1)c1ccccc1 (configuration not stated)	.	.	.	.	.	.
O=C(Nc1ncn[nH]1)c1c(Cl)ccc(Cl)c1Cl	.	.	.	.	.	.
CNC(=O)c1[nH]cnc1C(=O)N[C@@H](CCCCNC(=O)OC(C)(C)C)C(=O)OC(C)(C)C	.	.	.	.	43.7	.
O=C(CSc1nnnn1-c1ccccc1)Nc1nsc(-c2ccc(Cl)cc2)n1	.	.	.	.	76.4	.
O=C1CC(NS(=O)(=O)c2cc(F)ccc2F)CN1c1cccc(F)c1 (configuration not stated)	.	.	.	.	.	.
COc1ccc(N(C(=O)c2ccncc2)S(=O)(=O)c2cccs2)cc1	.	.	.	.	.	.
O=C(NCC(=O)N1CCN(C(=O)c2ccccc2)CC1)c1ccc(Cl)cc1Cl	/	.	.	.	.	.
C[C@@H]1CN([C@@H](C)CO)C(=O)c2cc(NC(=O)Nc3ccc(F)cc3)ccc2O[C@@H]1CN(C)Cc1ccc(Oc2ccccc2)cc1	.	?	.	80	.	.
CCN1CCN(C(=O)c2cc(COc3ccc4ncccc4c3)on2)CC1	.	.	.	.	.	.
COc1cc(/C=N/NS(=O)(=O)c2ccc3ccccc3c2)ccc1OCc1ccc(C(=O)O)cc1	64	.	.	.	67	.
NS(=O)(=O)c1c(Sc2ccccc2C(=O)O)ccc2ccccc12	.	.	.	.	.	54
Oc1c(C(c2ccccc2Cl)N2CCCC2)ccc2cccnc12 (configuration not stated)	74.8	86.6	.	.	.	.
COc1ccc2nc(NC(=O)c3cccc(OCc4c(C)noc4C)c3)sc2c1	.	.	.	.	.	52
CC(C)CC(c1nnnn1CCc1ccccc1)N1CCC(C(N)=O)CC1 (configuration not stated)	.	.	.	.	.	.
CCc1nnc(NC(=O)CCC(=O)NCc2ccc(OC)cc2)s1	.	.	.	.	.	.
